This excerpt belongs to a sample that is enriched for hits.
LmPK inh – inhibitors of Leishmania mexicana pyruvate kinase; actives 0.37% (n = 290,000); purified LmPK, Kinase-Glo ATP luminescence, 1 h; AID 1721; Potency, µM (series often up to 57.5 µM), for inactives: at the top dose activity change, negative = inhibition, most hits filed as inhibitors; Q27686; further: potency means the concentration at half of the fitted maximal effect; on the % scale 0 is the no-effect control and ±100 the full control effect
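Purified LmPK (0.1 nM) converted ADP (0.1 mM) to ATP with PEP (0.5 mM) in imidazole buffer pH 7.2 with KCl and MgCl2, 1 h at room temperature. ATP was read by Kinase-Glo luminescence; data normalized to uninhibited and no-enzyme controls.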
Sm TGR inh – blocks Schistosoma mansoni thioredoxin glutathione reductase | Potency, µM (titrated, usually from 114 µM), inactives show at the top dose activity change, negative = inhibition, most hits filed as inhibitors | actives 3% (n = 360,000) | purified TGR, DTNB reduction, TNB absorbance 405 nm | AID 485364 | Q962Y6; further: potency means the concentration at half of the fitted maximal effect; on the % scale 0 is the no-effect control and ±100 the full control effect; nearly all actives have a fitted effect of over 60% in size
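Kinetic colorimetric format: TGR-catalysed, NADPH-driven DTNB reduction monitored via TNB absorbance. Enzyme dispensed at 20 nM; compound exposure 15 min at room temperature before reaction start.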
TbPYK inhibitor – blocks Trypanosoma brucei pyruvate kinase. Q57TT1. TbPYK enzyme, Kinase-Glo Plus ATP luminescence, 45 min. Potency, µM (highest dose often 76.8 µM), for inactives: at the top dose activity, negative = inhibition, most hits filed as inhibitors. actives 0.12% (n = 410,000); further: potency means the concentration at half of the fitted maximal effect; on the % scale 0 is the no-effect control and ±100 the full control effect; nearly all actives have a fitted effect of over 50% in size
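ADP (130 uM final) triggers the TbPYK reaction after compound addition; incubation is 45 min at room temperature. Kinase-Glo Plus is then added and luminescence imaged. Normalized data are fitted to concentration-effect curves.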
Shiga toxin inh – Shiga toxin inhibition | actives 9.2% (n = 290,000) | inhibition, % at 38.7 µM | AID 2315 | Vero cells, Shiga toxin protein synthesis inhibition reporter; in the data active means inhibition mostly above about 28%, no sharp cut-off; inactive means mostly below about 43%; further: 0% is about no effect
FBPA Giardia inh – blocks Giardia fructose-bisphosphate aldolase activity; A8B2U2; Potency, µM (titrated, usually from 59.6 µM), for inactives: at the highest dose activity, negative = inhibition, usual class: inhibitors; actives 0.71% (n = 290,000); purified Giardia FBPA; further: potency means the concentration at half of the fitted maximal effect; on the % scale 0 is the no-effect control and ±100 the full control effect; nearly all actives have a fitted effect of over 55% in size
Target sequence (A8B2U2 whole entry, looked up): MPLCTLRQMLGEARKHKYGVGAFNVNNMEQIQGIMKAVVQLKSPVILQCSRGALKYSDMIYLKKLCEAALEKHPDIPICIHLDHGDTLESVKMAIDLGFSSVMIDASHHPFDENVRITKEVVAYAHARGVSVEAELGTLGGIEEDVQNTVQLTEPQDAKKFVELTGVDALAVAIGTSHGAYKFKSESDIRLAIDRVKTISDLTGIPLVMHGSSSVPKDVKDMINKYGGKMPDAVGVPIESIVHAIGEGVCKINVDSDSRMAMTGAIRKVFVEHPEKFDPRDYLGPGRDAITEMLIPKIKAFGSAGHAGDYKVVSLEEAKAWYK
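40 nM FBPA preincubated 10 min at RT with compound (up to 57.5 uM final), then substrate plus GAPDH/TPI/NAD/arsenate coupling and diaphorase/resazurin added. Fluorescence read after 20 min at RT, 525/598 nm.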
CHX counter – affects cycloheximide protein synthesis inhibition readout, counter-screen; actives 12% (n = 300,000); max response, %; cell reporter, cycloheximide protein synthesis inhibition counterscreen; in the data active means max response mostly above about 13%, no sharp cut-off; inactive means mostly below about 14%; further: read at 38.3 µM for the half of the compounds with a filed dose; 0% is about no effect
* marks the source's active call; other numbers are inactive results; ? = inconclusive; . = no result given; [ ] = dose if it differs, or a comment. Unless noted, the call rests on the fitted dose curve; in most records, active means well fitted curve in the direction sought with a large enough effect; inconclusive means small, poorly fitted or top-dose-only effect, or another doubt; inactive means no such curve, though single readings can be large; an effect the other way counts as inactive or inconclusive.

SMILES	LmPK inh	Sm TGR inh	TbPYK inhibitor	Shiga toxin inh	FBPA Giardia inh	CHX counter
N#Cc1cccc(NC(=O)C2CCN(c3cnccn3)CC2)c1	.	-3%	1%	.	.	.
O=C(NCc1ccc2c3c(cccc13)C(=O)N2)c1cccs1	11%	10%	1%	34	2%	3
COC(=O)c1ccccc1S(=O)(=O)N1CCc2nc(COc3ccccc3)c3c(c2C1)CO[C@@H](C)C3	-6%[11.5 µM]	.	.	.	6%[12.9 µM]	.
CNc1nnc(-c2cc3ccccc3oc2=O)s1	-19%	8%	2%	83*	3%	38*
O=C(Nc1ccc(-c2nc3ccccc3s2)c(O)c1)C1=COCCO1	-2%	-9%	10%	73*	2%	131*
CCC(C)N=C1Sc2nc3ccc(C)cc3cc2CN1CCOC (stereo not drawn)	13%	6%	?	-3	-16%	5
CC(=O)c1cccc(OCc2cc(C(=O)N(C)C(C)c3ccccn3)no2)c1 (stereo not drawn)	0%	?	-4%	17	3%	8
COc1ccc2[nH]cc(CCNc3ncnc4ccc(-c5cccc(C#N)c5)cc34)c2c1	.	.	.	.	-12%	.
O=C(Nc1nnc(SCC(=O)N2CCCc3ccccc32)s1)c1ccccc1	-2%	-16%	-2%	41*	11%	34*
CCC(CC)NC(=O)/C=C/c1ccccc1Cl	-19%	0%	-13%	69*	-1%	35*
CCc1ccc(CNC(=O)CN2C(=O)CSc3c2c(C)nn3-c2ccccc2)cc1	.	-10%	3%	.	.	.
Cc1ccc(N2C(=O)CS(=O)(=O)C23C(=O)N(Cc2ccc(Cl)cc2)c2ccccc23)cc1C (stereo not drawn)	.	6%	0%	.	.	.
O=C(CC1CC2CCC1C2)NCc1cccs1 (stereo not drawn)	-3%	2%	3%	52	5%	15*
COc1ccc(NC(=O)c2noc3c2CCCC3)cc1Cl	.	10%	-1%	.	.	.
Cc1noc(C)c1-c1nccc(NCc2cccnc2)n1	.	.	.	.	-5%	.
O=C(O)/C=C/c1ccc([N+](=O)[O-])o1	7%	28µM*	-9%	-8	-6%	-2
CC(=O)c1c(C)[nH]c(C(=O)NCc2ccco2)c1C	9%	0%	-1%	6	0%	8
Cc1nc(NC(=O)c2ccccc2)sc1-c1csc(NCc2ccco2)n1	-27%	-35%	-5%	38	-9%	16
COc1cc(/C=C/C(=O)OCC(=O)N2CCC(C)CC2)ccc1OCC#N	.	-1%	-1%	.	.	.
BrC(=C\c1ccccc1)/C=N/Nc1ccc2nncn2n1	-1%	?	1%	18	0%	11
COc1ccc(C(=O)C2CCCN(C(=O)c3ccccc3C(C)=O)C2)cc1F (stereo not drawn)	5%	40µM*	-1%	54	1%	30*
O=C1NC(=O)/C(=C\c2ccc(Cl)cc2Cl)N1	.	.	-3%	.	.	.
COc1ccc(C)cc1NC(=O)c1cc2c(s1)CCC2	2%	7%	-7%	56	-7%	20*
CCOC(=O)COc1ncn(-c2ccccc2)n1	-5%	-1%	2%	-6	-3%	-1
COc1cc(-c2n[nH]c(=S)n2/N=C/c2cccn2C)cc(OC)c1OC	7.9µM*	-3%	?	3	-15%	-3
SMILES	LmPK inh	Sm TGR inh	TbPYK inhibitor	Shiga toxin inh	FBPA Giardia inh	CHX counter
COC(=O)CNC(=O)COC(=O)/C=C/c1ccc2ccccc2n1	-4%	-15%	3%	32*	-2%	20*
COc1cccc(-c2nnc(SCC(=O)N3CCOCC3)o2)c1	-2%	0%	-23%	32	4%	22*
COc1ccc(CCNC(=O)C(=O)NCC(c2cccs2)S(=O)(=O)c2ccccc2)cc1 (stereo not drawn)	.	-15%	1%	.	.	.
O=c1oc2ccccc2nc1/C=C(O)/C=C\c1ccccc1	2%	?	-13%	47*	-15%	36*
O=C(COc1ccc(-c2ccccc2)cc1)N1CCN(C(=O)c2cccs2)CC1	3%	-20%	8%	40*	-5%	15*
CC(C)(C)c1cc(NC(=O)C2CCCO2)no1 (stereo not drawn)	3%	-3%	-10%	47*	4%	33*
CCOC(=O)c1ccccc1NC(=O)CN1C(=O)CCS(=O)(=O)c2ccccc21	4%	40µM*	3%	9	6%	-5
COc1ccc(S(=O)(=O)N2CCC(C(=O)N[C@H](C(=O)NC3CCCC3)C(C)C)CC2)cc1	-1%	89µM*	-7%	-3	.	-1
Cc1ccc(/C=C(\C#N)C(=O)Nc2cccc(Br)c2)o1	.	9%	5%	.	.	.
CN(Cc1ccc(OC(F)F)cc1)C(=O)c1cccc(S(=O)(=O)N2CCN(Cc3ccccc3)CC2)c1	.	.	2%	.	.	.
N#CCCn1c(=O)c(CCc2ccccc2)nc2cnc(N3CCOCC3)nc21	.	.	-5%	.	-5%	.
COc1ccccc1-c1cccc([C@@H]2C[C@H]3[C@H](CON3C)CN2C(=O)CCc2ccccc2)c1	.	.	-2%	.	.	.
COc1ccc(C(=O)NC(=S)NCCc2ccccc2)cc1	-3%	.	-12%	22	-4%	-1
CC1CCCN(C(=O)COc2ccc3c(c2)OCO3)C1 (stereo not drawn)	-11%	-9%	-8%	64*	.	48*
COc1cc(NC(=O)CC(C)S(=O)(=O)c2ccc3c(c2)CCN3C(C)=O)cc(OC)c1OC (stereo not drawn)	.	-1%	-14%	.	.	.
Cn1c(=O)c(-c2cccs2)nc2cnc(N3CCNCC3)nc21	.	.	.	.	-11%	.
CC(=O)N1CCc2cc(S(=O)(=O)CCC(=O)NCc3ccc(C)o3)ccc21	1%	11µM*	-25%	-4	-14%	-1
COc1cc(NC(=O)c2c(OC)cccc2OC)ccc1NC(=O)c1cc2ccccc2o1	-2%	-10%	-1%	.	4%	22*
CCCCCCN1CC(O)=C(c2nc3ccccc3[nH]2)C1=N	5%	7%	0%	12	22%	-2
CCSc1nnc(NC(=O)c2ccccc2)s1	-13%	-8%	-1%	76*	-18%	37*
CCCC[C@H](NC(=O)[C@H](CC(C)C)NC(=O)[C@@H](Cc1c[nH]c2ccccc12)NC(=O)[C@H](Cc1ccccc1)NC(=O)[C@@H](Cc1c[nH]c2ccccc12)NC(=O)[C@H](CC(N)=O)NC(=O)[C@@H](Cc1c(Cl)cccc1Cl)NC(=O)[C@@H]1CCCN1C(=O)[C@H](Cc1ccccn1)NC(=O)[C@@H]1CCCN1C(=O)[C@H](N)CCCCNC(=O)c1cccnc1)C(N)=O	.	.	.	-3	2%	-8
CC(C)Oc1ccc(CNC(=O)c2ccc3nc(C(C)C)oc3c2)cc1	.	0%	7%	.	.	.
CCSC[C@H](NC(=O)[C@H](C)N)C(=O)N[C@@H](CC(=O)O)C(=O)N[C@H](C(=O)N[C@@H](C)C(=O)N[C@H](C(=O)N[C@@H](CSCC)C(=O)N[C@H](C(=O)N[C@H](C(=O)N[C@@H](Cc1cnc[nH]1)C(=O)N[C@@H](CCCNC(=N)N)C(=O)N[C@@H](CC(C)C)C(=O)N[C@@H](C)C(=O)NCC(=O)N[C@@H](CC(C)C)C(=O)N[C@@H](CC(C)C)C(=O)N[C@@H](CO)C(=O)N[C@@H](CCCNC(=N)N)C(=O)N[C@@H](CO)C(=O)NCC(=O)NCC(=O)N[C@H](C(=O)N[C@H](C(=O)N[C@@H](CCCCN)C(=O)N[C@@H](CC(N)=O)C(=O)N[C@@H](CC(N)=O)C(=O)N[C@@H](Cc1ccccc1)C(=O)N[C@H](C(=O)N1CCC[C@H]1C(=O)N[C@H](C(=O)N[C@@H](CC(N)=O)C(=O)N[C@H](C(=O)NCC(=O)N[C@@H](CO)C(=O)N[C@@H](CCCCN)C(=O)N[C@@H](C)C(=O)N[C@@H](Cc1ccccc1)C(N)=O)C(C)C)[C@@H](C)O)C(C)C)C(C)C)C(C)C)[C@@H](C)O)C(C)C)[C@@H](C)O)[C@@H](C)O	.	.	.	-4	1%	5
COC(=O)c1ccc(NC(=O)c2cc3cc4ccc(OC)c(Cl)c4nc3s2)cc1	.	4%	-6%	.	.	.
O=C(Nc1ccccc1N1CCOCC1)C1Cc2ccccc2CN1C(=O)c1ccco1 (stereo not drawn)	3%	?	4%	-13	-3%	-3
CC1(C)Cc2nc3sc4c(=O)n(CC(N)=O)cnc4c3cc2CO1	-3%	-4%	-4%	24	-2%	11
Nc1nc(Cl)cc(Oc2ccc([N+](=O)[O-])cc2)n1	-6%	6%	-20%	-8	3%	-2

Screening results from PubChem BioAssay.
